Source: PubChem BioAssay (Tox21)
Values joined by “and” are separate entries in the source; they are usually repeats but may differ in a detail not shown here. Identical values can stand only once. Active and inactive are the calls of the source. Where a call stands in place of a potency, no number is given. Calls come from the whole dose curve; as a rule, active = well fitted curve in the direction sought with a large enough effect in the repeat runs; inconclusive = weak or mixed curves; inactive = flat fitted curve, though single readings scatter.

Assay: qHTS assay to test for compound auto fluorescence at 590 nm (red) in HEK293 cell free culture (AID 720683)
Settings: cell-free medium autofluorescence, Ex540/Em590 red; series mostly up to 91.3 µM
Procedure, shortened: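 Tox21 10K library compounds were pinned into cell-free DMEM with 10% FBS and fluorescence was read at excitation 540 nm. Activity is expressed as Rose Bengal sodium equivalency.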
Tags give direction and shape of the fitted curve or compound fluorescence and quenching.

Compound | outcome
CC(C)(C)NC[C@H](O)COc1nsnc1N1CCOCC1 | inactive
Cc1ccc([N+](=O)[O-])cc1N | inactive
CC(C)=CCC/C(C)=C/C=O | inactive
O=C(NCC1CCCCN1)c1cc(OCC(F)(F)F)ccc1OCC(F)(F)F (centres undefined) | inactive
CC1(C)[C@@H](O[C@H]2O[C@H](C(=O)O)[C@@H](O)[C@H](O)[C@H]2O[C@@H]2O[C@H](C(=O)O)[C@@H](O)[C@H](O)[C@H]2O)CC[C@]2(C)[C@H]3C(=O)C=C4[C@@H]5C[C@@](C)(C(=O)O)CC[C@]5(C)CC[C@@]4(C)[C@]3(C)CC[C@@H]12 | inactive
C1CCCNCC1 | inactive
COc1c2ccoc2cc2oc(=O)ccc12 | inactive
CC(=O)Nc1ccc(CC(=O)O)cc1 | inactive
CCCCCCC(=O)O | inactive
CC(=O)OC(C)(C)C1CC=C(C)CC1 (centres undefined) | inactive
Cc1ccccc1C=O | inactive
NC(=O)NC(N)=O | inactive
Cc1cc(CC(=O)O)n(C)c1C(=O)c1ccc(Cl)cc1 | inactive
C[Si](C)(C)N[Si](C)(C)C | inactive
COc1ccc2cc3[n+](cc2c1OC)CCc1cc2c(cc1-3)OCO2 | inactive
Nc1nc(N)c2nc(-c3ccccc3)c(N)nc2n1 | inactive
Clc1cccc(Cl)c1NC1=NCCN1 | inactive
O=C(O)C1=NN(c2ccc(S(=O)(=O)O)cc2)C(=O)C1 | inactive
N[C@@H](Cc1cc(I)c(Oc2ccc(O)c(I)c2)c(I)c1)C(=O)O | inactive

Compound | outcome
C=C(CC(=O)O)C(=O)O | inactive
Cc1ccccc1Cl | inactive
CCCCCCCCCCCCCC(=O)O | inactive
O=C1CCCCCCCCCCC1 | inactive
COCN(COC)c1nc(N(COC)COC)nc(N(COC)COC)n1 | inactive
Cc1nnc(NS(=O)(=O)c2ccc(N)cc2)s1 | inactive
C[n+]1ccn(CCO)c1 | inactive
NC(N)=S | inactive
CCCCCCCCC(=O)O | inactive
OC1CCCCC1 | inactive
Cc1ccc(C(C)C)cc1 | inactive
CCn1cc(C(=O)O)c(=O)c2cc3c(cc21)OCO3 | inactive
CC(=O)CC(=O)N(C)C | inactive
CCCCC(CC)COC(=O)c1ccc(C(=O)OCC(CC)CCCC)cc1 (centres undefined) | inactive
Cc1cc(C)c(O)c(C)c1 | inactive
CC(C)c1ccc(C(C)C)cc1 | inactive
Oc1ccc(Cc2ccccc2O)cc1 | inactive
OCC(O)CS (centres undefined) | inactive
Cc1ccncc1 | inactive

Assay: qHTS assay to test for compound auto fluorescence at 590 nm (red) in HepG2 cell free culture (AID 720684)
Settings: cell-free medium autofluorescence, red 540/590 nm; series mostly up to 91.3 µM
Procedure, shortened: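 Measured in medium alone (MEM containing 10% FBS) following pintool addition of compound; emission at 590 nm with 540 nm excitation, referenced to Rose Bengal sodium.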

Compound | outcome
CC(C)(C)NC[C@H](O)COc1nsnc1N1CCOCC1 | inactive
Cc1ccc([N+](=O)[O-])cc1N | inactive
CC(C)=CCC/C(C)=C/C=O | inactive
O=C(NCC1CCCCN1)c1cc(OCC(F)(F)F)ccc1OCC(F)(F)F (centres undefined) | inactive
CC1(C)[C@@H](O[C@H]2O[C@H](C(=O)O)[C@@H](O)[C@H](O)[C@H]2O[C@@H]2O[C@H](C(=O)O)[C@@H](O)[C@H](O)[C@H]2O)CC[C@]2(C)[C@H]3C(=O)C=C4[C@@H]5C[C@@](C)(C(=O)O)CC[C@]5(C)CC[C@@]4(C)[C@]3(C)CC[C@@H]12 | inactive
C1CCCNCC1 | inactive
COc1c2ccoc2cc2oc(=O)ccc12 | inactive
CC(=O)Nc1ccc(CC(=O)O)cc1 | inactive
CCCCCCC(=O)O | inactive
CC(=O)OC(C)(C)C1CC=C(C)CC1 (centres undefined) | inactive
Cc1ccccc1C=O | inactive
NC(=O)NC(N)=O | inactive
Cc1cc(CC(=O)O)n(C)c1C(=O)c1ccc(Cl)cc1 | inactive
C[Si](C)(C)N[Si](C)(C)C | inactive
COc1ccc2cc3[n+](cc2c1OC)CCc1cc2c(cc1-3)OCO2 | inactive
Nc1nc(N)c2nc(-c3ccccc3)c(N)nc2n1 | inactive
Clc1cccc(Cl)c1NC1=NCCN1 | inactive
O=C(O)C1=NN(c2ccc(S(=O)(=O)O)cc2)C(=O)C1 | inactive
N[C@@H](Cc1cc(I)c(Oc2ccc(O)c(I)c2)c(I)c1)C(=O)O | inactive

Compound | outcome
C=C(CC(=O)O)C(=O)O | inactive
Cc1ccccc1Cl | inactive
CCCCCCCCCCCCCC(=O)O | inactive
O=C1CCCCCCCCCCC1 | inactive
COCN(COC)c1nc(N(COC)COC)nc(N(COC)COC)n1 | inactive
Cc1nnc(NS(=O)(=O)c2ccc(N)cc2)s1 | inactive
C[n+]1ccn(CCO)c1 | inactive
NC(N)=S | inactive
CCCCCCCCC(=O)O | inactive
OC1CCCCC1 | inactive
Cc1ccc(C(C)C)cc1 | inactive
CCn1cc(C(=O)O)c(=O)c2cc3c(cc21)OCO3 | inactive
CC(=O)CC(=O)N(C)C | inactive
CCCCC(CC)COC(=O)c1ccc(C(=O)OCC(CC)CCCC)cc1 (centres undefined) | inactive
Cc1cc(C)c(O)c(C)c1 | inactive
CC(C)c1ccc(C(C)C)cc1 | inactive
Oc1ccc(Cc2ccccc2O)cc1 | inactive
OCC(O)CS (centres undefined) | inactive
Cc1ccncc1 | inactive

Assay: qHTS assay to test for compound auto fluorescence at 460 nm (blue) in HepG2 cell free culture (AID 720685); note: potency is the fitted concentration of half-maximal effect
Settings: Cell-free culture medium, blue autofluorescence 405/460 nm; series mostly up to 91.3 µM
Procedure, shortened: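 Compound (23 nL) or DMSO pinned into cell-free MEM with 10% FBS; blue fluorescence read at 405/460 nm excitation/emission, expressed as auto-fluorescence equivalency to triamterene.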

Compound | Potency
CC(C)(C)NC[C@H](O)COc1nsnc1N1CCOCC1 | inactive
Cc1ccc([N+](=O)[O-])cc1N | inactive
CC(C)=CCC/C(C)=C/C=O | inactive
O=C(NCC1CCCCN1)c1cc(OCC(F)(F)F)ccc1OCC(F)(F)F (centres undefined) | inactive
CC1(C)[C@@H](O[C@H]2O[C@H](C(=O)O)[C@@H](O)[C@H](O)[C@H]2O[C@@H]2O[C@H](C(=O)O)[C@@H](O)[C@H](O)[C@H]2O)CC[C@]2(C)[C@H]3C(=O)C=C4[C@@H]5C[C@@](C)(C(=O)O)CC[C@]5(C)CC[C@@]4(C)[C@]3(C)CC[C@@H]12 | inactive
C1CCCNCC1 | inactive
COc1c2ccoc2cc2oc(=O)ccc12 | inactive
CC(=O)Nc1ccc(CC(=O)O)cc1 | inactive
CCCCCCC(=O)O | inactive
CC(=O)OC(C)(C)C1CC=C(C)CC1 (centres undefined) | inactive
Cc1ccccc1C=O | inactive
NC(=O)NC(N)=O | inactive
Cc1cc(CC(=O)O)n(C)c1C(=O)c1ccc(Cl)cc1 | inactive
C[Si](C)(C)N[Si](C)(C)C | inactive
COc1ccc2cc3[n+](cc2c1OC)CCc1cc2c(cc1-3)OCO2 | inactive
Nc1nc(N)c2nc(-c3ccccc3)c(N)nc2n1 | 12.6 µM [fluorescent] (active) and 39.8 µM [fluorescent] (active)
Clc1cccc(Cl)c1NC1=NCCN1 | inactive
O=C(O)C1=NN(c2ccc(S(=O)(=O)O)cc2)C(=O)C1 | inactive
N[C@@H](Cc1cc(I)c(Oc2ccc(O)c(I)c2)c(I)c1)C(=O)O | inactive

Compound | Potency
C=C(CC(=O)O)C(=O)O | inactive
Cc1ccccc1Cl | inactive
CCCCCCCCCCCCCC(=O)O | inactive
O=C1CCCCCCCCCCC1 | inactive
COCN(COC)c1nc(N(COC)COC)nc(N(COC)COC)n1 | inactive
Cc1nnc(NS(=O)(=O)c2ccc(N)cc2)s1 | inactive
C[n+]1ccn(CCO)c1 | inactive
NC(N)=S | inactive
CCCCCCCCC(=O)O | inactive
OC1CCCCC1 | inactive
Cc1ccc(C(C)C)cc1 | inactive
CCn1cc(C(=O)O)c(=O)c2cc3c(cc21)OCO3 | inactive
CC(=O)CC(=O)N(C)C | inactive
CCCCC(CC)COC(=O)c1ccc(C(=O)OCC(CC)CCCC)cc1 (centres undefined) | inactive
Cc1cc(C)c(O)c(C)c1 | inactive
CC(C)c1ccc(C(C)C)cc1 | inactive
Oc1ccc(Cc2ccccc2O)cc1 | inactive
OCC(O)CS (centres undefined) | inactive
Cc1ccncc1 | inactive
